# USP8 inh – inhibitors of human USP8 deubiquitinase. Ubiquitin carboxyl-terminal hydrolase 8 (Homo sapiens), P40818. purified USP8, Ub-rhodamine cleavage fluorescence, 30 min. inhibition, % at 20 µM. 4.2% of 47,000 active
# USP30 inh – inhibitors of human USP30 deubiquitinase; Ubiquitin carboxyl-terminal hydrolase 30 (Homo sapiens), Q70CQ3; purified USP30, Ub-rhodamine cleavage fluorescence; inhibition, % at 25 µM; 5.3% of 47,000 active; AID 1645860, 2021
# USP17 block – inhibitors of human USP17 deubiquitinase; 6.5% of 47,000 active; purified USP17, Ub-rhodamine cleavage fluorescence, 3 h; AID 1645855, 2021; inhibition, % at 50 µM; Ubiquitin carboxyl-terminal hydrolase 17-like protein 5 (Homo sapiens), A8MUK1
# USP28 block – inhibitors of human USP28 deubiquitinase; purified USP28, Ub-rhodamine cleavage fluorescence, 30 min; inhibition, % at 25 µM; 3% of 47,000 active; AID 1645857, 2021; Ubiquitin carboxyl-terminal hydrolase 28 (Homo sapiens), Q96RU2
# Target sequence (Q96RU2 whole entry, looked up): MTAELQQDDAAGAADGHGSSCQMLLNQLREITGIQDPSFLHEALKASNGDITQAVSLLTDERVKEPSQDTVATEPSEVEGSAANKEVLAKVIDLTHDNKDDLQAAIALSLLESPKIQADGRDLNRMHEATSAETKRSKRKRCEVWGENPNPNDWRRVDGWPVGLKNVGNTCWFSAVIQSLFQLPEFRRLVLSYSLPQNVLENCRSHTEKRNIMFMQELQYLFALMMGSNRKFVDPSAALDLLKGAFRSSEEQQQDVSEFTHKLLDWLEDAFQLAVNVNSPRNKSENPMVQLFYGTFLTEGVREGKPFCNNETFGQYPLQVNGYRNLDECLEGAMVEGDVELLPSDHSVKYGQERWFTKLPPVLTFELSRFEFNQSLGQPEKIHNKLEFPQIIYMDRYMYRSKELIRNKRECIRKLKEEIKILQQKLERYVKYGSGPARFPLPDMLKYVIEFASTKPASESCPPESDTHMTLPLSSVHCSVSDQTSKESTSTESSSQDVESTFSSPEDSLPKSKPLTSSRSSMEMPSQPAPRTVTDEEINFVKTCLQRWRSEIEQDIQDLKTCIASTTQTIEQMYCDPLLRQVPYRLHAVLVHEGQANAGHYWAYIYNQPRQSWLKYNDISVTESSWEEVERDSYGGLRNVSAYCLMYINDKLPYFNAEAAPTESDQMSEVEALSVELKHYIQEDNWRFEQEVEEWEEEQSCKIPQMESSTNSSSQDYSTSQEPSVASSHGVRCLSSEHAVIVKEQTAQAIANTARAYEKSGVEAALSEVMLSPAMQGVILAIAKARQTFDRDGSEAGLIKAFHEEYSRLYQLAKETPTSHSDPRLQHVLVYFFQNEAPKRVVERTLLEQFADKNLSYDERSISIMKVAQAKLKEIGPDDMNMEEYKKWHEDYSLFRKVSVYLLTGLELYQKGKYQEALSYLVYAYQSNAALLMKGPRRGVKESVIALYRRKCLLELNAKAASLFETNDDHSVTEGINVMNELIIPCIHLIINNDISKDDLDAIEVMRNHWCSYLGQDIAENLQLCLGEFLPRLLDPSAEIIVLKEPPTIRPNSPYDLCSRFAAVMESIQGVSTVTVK
# USP10 block – inhibitors of human USP10 deubiquitinase. purified USP10, Ub-rhodamine fluorescence, 60 min. 1.1% of 47,000 active. Ubiquitin carboxyl-terminal hydrolase 10 (Homo sapiens), Q14694. inhibition, % at 20 µM. AID 1645856, 2021
# A number is an active result; n = inactive; x = no result given. Shown are actives, neighbours in structure and some others; about 14% of the full set was active somewhere. Rule as the data show it: active = inhibition above about 30%; inactive = the rest.
SMILES,USP8 inh,USP30 inh,USP17 block,USP28 block,USP10 block
c1cnc(NC[C@H]2OC[C@@H]3CCN(CC4CCOC4)C[C@@H]32)nc1 (stereo partly specified),n,n,n,n,n
C1CC[C@@H](C23CC(C[C@H]4CCCN[C@@H]42)[C@H]2CCCCN2C3)NC1 (stereo partly specified),n,n,n,n,n
COc1c2c(c(O)c3c1C(=O)c1c(cc(O)c(C)c1O)C3=O)-c1c(cc3c(c1O)C(=O)OC3O)CC2 (stereo unspecified),71.6,59.3,94.4,88.0,75.2
O=C1C=CC(O)C2C1CC13SSC4(CC5C(=O)C=CC(O)C5N4C1=O)C(=O)N23 (stereo unspecified),n,60.3,n,n,n
O=C(Nc1nc2ccc([N+](=O)[O-])cc2s1)c1cccn(Cc2ccc(F)cc2)c1=O,n,n,n,n,n
O=C(CN1CC=C(c2ccccc2)CC1)Nc1ccccc1Cl,n,n,n,n,n
COc1cc2c(c3oc4cccc(O)c4c(=O)c13)C1C=COC1O2 (stereo unspecified),n,n,53.7,50.2,n
COc1ccc(C2SCC(=O)Nc3c2c(=O)[nH]n3C2CCCCCC2)cc1 (stereo unspecified),n,n,50.4,n,n
CN1CCCC[C@@H]2N(C(=O)Cn3ccc(=O)[nH]c3=O)CCC[C@@]21C,n,30.8,n,n,n
COc1cccc2c1NC(=O)C21CCN(C(=O)Nc2cccc3ccccc23)CC1,97.4,n,91.9,n,n
O=C(Nc1nccs1)c1cccn(Cc2ccc(Cl)c(Cl)c2)c1=O,n,n,31.1,n,n
Cc1cc(C)nc(-n2nc(C)c3c2NC(=O)CSC3c2ccc(O)cc2)n1 (stereo unspecified),n,n,n,n,n
C=Cc1cc(OC)c2c(c1)c(=O)oc1c2cc(OC)c2c(O)ccc([C@H]3O[C@H](C)[C@@H](OC(C)=O)[C@H](N(C)C)[C@@H]3O)c21,n,n,n,n,n
CO[C@H]1/C=C/C=C\C=C\C[C@H](OC(=O)[C@@H](C)NC(=O)C2CCCCC2)[C@H](C)[C@@H](O)/C(C)=C\CCc2cc(O)cc(c2O)NC(=O)C1,n,n,33.0,n,n
CS[C@]1(CO)C(=O)N2[C@H]3C(=CC=C[C@@H]3O)C[C@@]2(SC)C(=O)N1C,n,n,n,n,n
O=C(Nc1ccccc1)N1CCC2(CC1)C(=O)Nc1c(Oc3ccccc3)cccc12,n,n,n,n,n
CCN1CCC2(COCc3c(C)nc(-c4ccccc4)nc32)C1 (stereo unspecified),n,n,n,35.6,n
CC1(C)CC(n2[nH]c(=O)c3c2NC(=O)CSC3c2ccc(OCc3ccccc3)cc2)CCO1 (stereo unspecified),n,53.2,n,n,n
CN1CC[C@@H]2[C@H]1CCCCN2C(=O)COc1ccc(F)cc1,n,n,n,n,n
C/C=C1/CN2CC[C@]34C(=C(C(=O)OC)[C@H]1C[C@H]23)Nc1c(O)cccc14,86.5,n,37.3,n,n
COCC(C)NC(=O)c1cc2cccnc2n(Cc2ccc(F)cc2)c1=O (stereo unspecified),n,30.8,37.8,n,n
Cc1ccc(C2SCC(=O)Nc3c2c(=O)[nH]n3C2CCCCC2)cc1 (stereo unspecified),88.3,n,n,n,n
CC1Oc2cc3c(-c4c(O)cc(O)c5c(O)c6c(cc45)OC(C)C(C)C6=O)c(O)cc(O)c3c(O)c2C(=O)C1C (stereo unspecified),59.1,34.6,81.0,89.8,67.8
Cc1ccc(NC(=O)Nc2ccc(C)n(CC(=O)N3CCC4(CC3)OCCO4)c2=O)cc1,n,n,n,n,n
Cn1cncc1CN1CCC2(CC1)C(=O)N(c1cccnc1)c1ccccc12,n,n,n,n,n
SMILES,USP8 inh,USP30 inh,USP17 block,USP28 block,USP10 block
Oc1ccc2ccccc2c1CN1CC=C(c2ccccc2)CC1,34.9,n,n,n,n
O=C(O)c1cccc2nc3ccccc3nc12,n,n,38.8,n,n
CCCCC1N2CC3(C)CN1CC(C)(C2)C3O (stereo unspecified),n,n,n,n,n
O=C1CSC(c2ccc3c(c2)OCO3)c2c(-c3ccccc3)nn(-c3ccccc3)c2N1 (stereo unspecified),n,30.3,n,n,n
CC[C@@]12CCCN3CC[C@]4(c5cccc(OC)c5N(C(C)=O)C4CC1)[C@H]32 (stereo partly specified),n,n,n,n,n
Cc1nn(Cc2ccccc2)c(Cl)c1C(=O)NC1CCCc2ccccc21 (stereo unspecified),n,34.8,55.6,30.6,n
CCOc1ccc(C2SCC(=O)Nc3c2c(=O)[nH]n3C2CCCCC2)cc1 (stereo unspecified),87.9,35.3,n,n,n
Cc1cccc(OCC(=O)N2CCN(CC3CC4C=CC3C4)CC2)c1 (stereo unspecified),n,n,n,n,n
Cc1noc(C)c1CN1CC[C@H]2C[C@@H](C(=O)N3CCCC3)O[C@@H]2C1,n,n,x,n,n
CC(C)CN1C[C@@H]2c3nc(N4CCCC4)ncc3CS(=O)(=O)[C@@H]2C1,n,n,n,n,n
O=C1CSC(c2ccc3c(c2)OCO3)c2c(n(C3CCCCCC3)[nH]c2=O)N1 (stereo unspecified),82.5,33.0,n,n,n
Cc1cc(C)nc(-n2nc(C)c3c2NC(=O)CSC3c2ccc(F)cc2F)n1 (stereo unspecified),n,77.2,45.3,n,n
Cn1cc(CN2C[C@H](OCc3ccccn3)[C@H]3OCCC[C@H]32)cn1,n,n,n,n,n
CO/C1=C\C(C)=C\[C@@H](C)[C@@H](O)[C@H](C)C/C(C)=C/C=C/[C@H](OC)[C@@H]([C@@H](C)[C@@H](O)[C@H](C)[C@@]2(O)C[C@@H](OC(=O)/C=C/C(=O)NC3=C(O)CCC3=O)[C@H](C)[C@@H](C(C)C)O2)OC1=O,n,n,39.8,n,n
CN1C(=O)COc2ccccc2CCCC[C@@H]2[C@H]1CCCN2CCC(N)=O,n,n,n,n,n
O=C(Nc1nc2ccccc2s1)c1cccn(Cc2cccc(Cl)c2)c1=O,n,n,45.8,n,n
C=C/C(=C/C(=O)C[C@H](C)C[C@@H](C)CC[C@H](O)[C@H](C)C(=O)CC(O)[C@H](C)[C@@H](C)OC(=O)C[C@@H](O)C1=C(C)C(=O)OC1=O)CC (stereo partly specified),77.3,54.0,87.5,90.0,80.8
O=C(Cc1ccc2c(c1)CCC2)N1CCCCC1CN1CCOCC1 (stereo unspecified),n,n,n,n,n
COc1ccc(C2SCC(=O)Nc3c2c(=O)[nH]n3C2CCCC2)cc1 (stereo unspecified),n,n,n,n,n

# Screens deposited in PubChem by Buhrlage Lab, Dana-Farber Cancer Institute and Novartis Institutes for BioMedical Research (Cambridge, Mass).
